IMPase cell inh = cell-permeable inhibitors of inositol monophosphatase (IMPase) | P97697 | CHO-M1 cells, IP1 accumulation, HTRF TR-FRET ratio | inhibition (IP1 accumulation), % at 46.1 µM | 120,000 tested, under 10 active; active means well fitted curve in the direction sought with a large enough effect in the signal ratio, not every such curve was filed as active; inconclusive means small, poorly fitted or top-dose-only effect, or a change in a side signal; inactive means no such curve, though single readings can be large or run the other way; the % refers to the signal ratio;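 further: cells stimulated with carbachol in lithium chloride buffer; plate controls were DMSO basal wells for no effect and reference inhibitor wells for full effect; higher means more IMPase inhibition seen as more IP1 and lower FRET ratio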
Target sequence (P97697 whole entry, looked up): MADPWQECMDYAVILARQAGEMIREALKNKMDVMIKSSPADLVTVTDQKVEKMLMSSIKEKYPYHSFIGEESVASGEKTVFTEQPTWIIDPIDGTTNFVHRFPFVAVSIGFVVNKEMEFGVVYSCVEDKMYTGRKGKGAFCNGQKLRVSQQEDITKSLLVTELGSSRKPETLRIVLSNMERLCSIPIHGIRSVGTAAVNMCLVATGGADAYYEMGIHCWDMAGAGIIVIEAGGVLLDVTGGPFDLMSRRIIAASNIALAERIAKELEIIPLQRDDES
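Elevated IP1 in lysates lowers TR-FRET signal (665/620 ratio and 620 channel reported). Cells were CHO-M1, given carbachol (50 uM as added) plus 50mM LiCl, pH 7.4, 30 min, 37C; compounds titrated up to 46 uM; AC50 by Hill equation.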
HTT ATP protect = protects HTT-Q103 PC12 cells, measured by ATP; AID 1471; 0.14% of 230,000 active; PC12 HTT-Q103 induced, cytoprotection, ATP luminescence, 40 h; Potency, µM (highest dose often 56.4 µM), for inactives: cytoprotection (ATP increase), actives largely listed as activators; further: potency means the concentration at half of the fitted maximal effect; % of control where 0% means no effect; nearly all actives have a fitted effect of over 45% in size
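ATP quantification (ATPlite) reports survival of PC12 cells in which tebufenozide, 100 nM final, switches on Htt exon 1 with 103 glutamines linked to GFP; compounds are titrated.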
HPGD block = HPGD (human) dehydrogenase inhibition; Potency, µM, inactives show top-dose activity change, negative = inhibition, hits mostly inhibitors; purified HPGD, NADH fluorescence kinetic, PGE2 substrate; 4.3% of 150,000 active; active means well fitted inhibition curve with a large enough effect, not every such curve was filed as active; inconclusive means small, poorly fitted or top-dose-only effect, or another doubt; inactive means no such curve, though single readings can be large or run the other way; further: potency means the concentration at half of the fitted maximal effect; on the % scale 0 is the no-effect control and ±100 the full control effect
Target sequence (P15428 whole entry, looked up): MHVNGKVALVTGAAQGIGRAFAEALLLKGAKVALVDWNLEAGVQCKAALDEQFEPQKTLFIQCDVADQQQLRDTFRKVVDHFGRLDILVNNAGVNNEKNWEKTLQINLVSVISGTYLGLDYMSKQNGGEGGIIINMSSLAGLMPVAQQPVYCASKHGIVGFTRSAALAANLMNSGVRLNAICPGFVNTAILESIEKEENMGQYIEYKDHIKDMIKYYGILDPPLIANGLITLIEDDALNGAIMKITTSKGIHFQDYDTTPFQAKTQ
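20 nM HPGD preincubated 15 min at room temperature with compound in 50 mM Tris-HCl pH 8, 0.01% Tween 20. Started with 1 mM NAD+ and 30 uM prostaglandin E2; NADH fluorescence (360/450 nm) read 5 times over 30-s intervals, last minus first.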
HTT aggregate = inhibitors of mutant huntingtin aggregate formation in PC12 cells; PC12 HttQ103-GFP aggregates, Acumen cytometry, 40 h; 1.1% of 220,000 active; AID 1688; Potency, µM (doses to about 46.1 µM), inactives show at the highest dose activity change, negative = inhibition, actives largely listed as inhibitors; further: potency means the concentration at half of the fitted maximal effect; on the % scale 0 is the no-effect control and ±100 the full control effect; nearly all actives have a fitted effect of over 60% in size
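Multiplexed with ATP-based cell death, this channel scores GFP aggregates in PC12 cells expressing inducible HTTex1-Q103-GFP. Induction used 100 nM tebufenozide; compounds were tested in concentration series.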
IMPase Li cell = IMPase inhibition in cells with lithium potentiation; CHO-M1 cells, IP1 TR-FRET (IP-One), carbachol + lithium; Potency, µM (doses to about 59.4 µM), for inactives: top-dose activity, negative = IMPase inhibition, usual class: inhibitors; 0.35% of 210,000 active;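 further: IP1 builds up when IMPase is blocked and the TR-FRET signal falls; potency means the concentration at half of the fitted maximal effect; plate controls were basal vehicle for no effect and high inhibitor control for full effect; nearly all actives have a fitted effect of over 50% in size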
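Concentration–response in CHO-M1 cells, lithium-potentiated; 30 min at 37C. IP1 detected by competitive TR-FRET after 10 min lysis at RT. Hill-fitted AC50.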
ALDH1A1 inh = inhibitors of human aldehyde dehydrogenase 1A1; P00352; Purified ALDH1A1, NADH fluorescence, propionaldehyde substrate; Potency, µM (doses to about 75.3 µM), for the others: top-dose activity, negative = inhibition, actives largely listed as inhibitors; 7.3% of 220,000 active; AID 1030; active means well fitted inhibition curve with a large enough effect, not every such curve was filed as active; inconclusive means small, poorly fitted or top-dose-only effect, or another doubt; inactive means no such curve, though single readings can be large or run the other way;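 further: potency means the concentration at half of the fitted maximal effect; plate controls were no enzyme wells and a reference inhibitor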
* marks the source's active call; other numbers are inactive results; ? = inconclusive; · = not tested or not shown; [ ] = dose if it differs, or a comment. Rows were chosen to be rich in hits. Some 9.4% of all compounds tested hit in one or more screens of this group. Unless noted, the call rests on the fitted dose curve; in most records, active means well fitted curve in the direction sought with a large enough effect; inconclusive means small, poorly fitted or top-dose-only effect, or another doubt; inactive means no such curve, though single readings can be large; an effect the other way counts as inactive or inconclusive.

SMILES	IMPase cell inh	HTT ATP protect	HPGD block	HTT aggregate	IMPase Li cell	ALDH1A1 inh
N#Cc1c(NC(=O)c2ccc(Cn3cc(Br)cn3)o2)sc2c1CCCCC2	7	-14%	-24%	?	3%[38.3 µM]	?
CCCCNS(=O)(=O)c1ccc(S(=O)(=O)NCc2ccncc2)cc1	9	·	2%	7.9µM*	11%	9%
Cc1ccc2c(c1)sc[n+]2Cc1ccccc1	6	24%	20µM*	1%	3%[38.3 µM]	?
COC(=O)C1=C(C)N(Cc2ccccc2)C2=C(C(C)=O)C[C@@](O)(C(=O)OC)C(=O)N2C1c1ccccc1 (stereo partly drawn)	·	2%[10 µM]	·	·	·	-6%[13.5 µM]
O=C(C(NS(=O)(=O)c1cccs1)c1ccccc1)N1CCN(c2ccccc2)CC1 (stereo not drawn)	4	30%	-11%	-18%	-4%[38.3 µM]	?
CC1=C(C#N)C2(O)C(=O)c3ccccc3C2(O)N1 (stereo not drawn)	·	-26%	·	-13%	3%	?
Cc1ccc(S(=O)(=O)/N=C(/NC(=S)Nc2ccccc2)c2ccccc2)cc1	6	-30%	-26%	-1%	20%[38.3 µM]	?
CC(C)(C)c1ccc(-c2nnc3sc(-c4ccncc4)nn23)cc1	-1	5%[1.9 µM]	?	4%	26%[38.3 µM]	13µM*
CCCCc1nc2c(c3c1C[C@H](C)OC3)CN(C(=O)Nc1ccc(OC)cc1)CC2	·	-24%[10 µM]	-3%	·	6%	1%[13.5 µM]
CN(C)c1ncc2nc(-c3cccs3)c(=O)n(-c3ccccc3)c2n1	·	3%	·	·	?	?
Cc1cc(C)c(S(=O)(=O)N2CCOC2CNC(=O)C(=O)NCCCn2ccnc2)c(C)c1 (stereo not drawn)	·	23%[10 µM]	·	-21%[9.22 µM]	·	·
CCn1nnnc1-c1ccc(OC)c(S(=O)(=O)Nc2ccc(OC)cc2)c1	-5	-26%	-16%	?	12%[38.3 µM]	0.11µM*
Cn1c(=O)n(C)c2cc(C(=O)c3ccccc3)ccc21	14	-38%	-14%	18%	17%[38.3 µM]	7.9µM*
C=CCn1c(SCC(=O)C(C)(C)C)nnc1-c1cccs1	8	-38%	14µM*	2%	-6%[38.3 µM]	13µM*
CC1(C)CC(=O)C(C(C2=C(O)CC(C)(C)CC2=O)c2cccs2)C(=O)C1 (stereo not drawn)	1	9%	·	-1%	·	-3%
COc1ccc(N2CCN(C(=O)c3ccc(C)cc3)CC2)c([N+](=O)[O-])c1	·	·	-26%	-17%	8%	11µM*
Cc1cccc(CNc2ccnc(-c3cccc(C#N)c3)n2)c1	·	-288%	·	·	15%	?
O=C(NC1CCc2ccccc21)C1CCN(S(=O)(=O)c2ccc(Cl)cc2)CC1 (stereo not drawn)	3	-93%[10 µM]	-20%	?	-1%	7%
O=c1c(-c2ccc(Cl)cc2)nc2cnc(N3CCOCC3)nc2n1Cc1ccc(F)cc1	·	-1%	·	·	-26%	?
CCOc1cccc(N2C(=O)CC(N3CCN(c4nc5ccccc5s4)CC3)C2=O)c1 (stereo not drawn)	16	2%	-4%	4%	29%[38.3 µM]	-13%
CC(C)C(=O)Nc1nnc(SCc2cccc(F)c2)s1	·	6%	·	-14%	-4%	3%
COc1ccc(S(=O)(=O)N2CCC(C(=O)N3CCCCCC3)CC2)cc1	6	5%	16µM*	3%	33%[38.3 µM]	?
COc1ccc(-c2ccc3c(N)c(C(=O)Nc4cccc(C)c4)sc3n2)cc1	-21	·	·	·	·	·
O=c1[nH]n2c(=O)c3c([nH]c2c1N=Nc1cccc(Cl)c1)CCCC3	16	-8%[1.9 µM]	16µM*	?	20%	-2%
CCOC(=O)c1ccc(N2CSC3=C(C#N)C(c4ccc(OC)cc4OC)CC(=O)N3C2)cc1 (stereo not drawn)	-1	-15%	-9%	8%	12%[38.3 µM]	14µM*
SMILES	IMPase cell inh	HTT ATP protect	HPGD block	HTT aggregate	IMPase Li cell	ALDH1A1 inh
CCOC(=O)C1CCN(C(=O)CSCCSCC(=O)N2CCC(C(=O)OCC)CC2)CC1	8	-3%[10 µM]	-10%	5%	-12%[38.3 µM]	11µM*
CC(C)NC(=O)CN1C(=O)C(=O)c2ccccc21	4	14%[10 µM]	-11%	10%	5%	-5%
CCOC(=O)c1c(NC(=O)c2noc(C)c2[N+](=O)[O-])sc(C(C)=O)c1C	·	-10%	·	-21%	1%	25µM*
O=C(c1ccco1)n1nc(-c2ccccc2)nc1SCc1ccccc1	1	-13%	18µM*	-4%	23%[38.3 µM]	1%
O=C(c1cccs1)N1CCCC(c2nc3c(nnn3Cc3ccccc3)c(=O)[nH]2)C1 (stereo not drawn)	·	9%[10 µM]	·	3%[9.22 µM]	·	·
CC(C)OC(=O)c1cn(-c2ccccc2)nc1-c1ccco1	1	-5%[1.9 µM]	-24%	?	23%[38.3 µM]	11µM*
O=C(C1CCCCC1)N1CCN(c2ccnc3cc(Cl)ccc23)CC1	·	-30%[10 µM]	·	-28%[9.22 µM]	·	·
O=C(Nc1ccccc1)c1ccc(S(=O)(=O)N2CCOCC2)cc1	-5	6%	-13%	16%	26%[38.3 µM]	-8%
Cc1ccc(C)c(NC(=O)c2cc3c([nH]c4ccccc43)c(C)n2)c1	5	12%	-17%	15%	11µM*	-4%
COCCCn1c(-c2ccc(S(=O)(=O)N3CCOCC3)cc2)csc1=Nc1ccccc1	-13	4%	?	?	10µM*	14µM*
CCC1=C2CC[C@H]3C(=O)N(C)C(=O)[C@H]3[C@H]2[C@@]2(C)C(=NCC(=O)OC)OC(=O)N2C1=O	·	-20%	-7%	·	-8%	-2%
CC1(C)CC(=O)C=C(Nc2ccccn2)C1	8	7%[10 µM]	-23%	-8%	1%[38.3 µM]	8.9µM*
COC(=O)C/C=C/C(C)C(OCc1cccc(Br)c1)C(C)C(OC)C1CCCCC1 (stereo not drawn)	·	-29%[10 µM]	·	·	·	7%[13.5 µM]
COc1ccc(-c2cc(C(F)(F)F)nc(SCC(=O)NCc3ccc(Cl)cc3)n2)cc1	12	·	·	·	·	·
O=C(CNC(=O)c1ccc(S(=O)(=O)N2CCCC2)cc1)N/N=C/c1c(Cl)cccc1Cl	·	-14%[10 µM]	-16%	11µM*	19%	?
CC1=CC(C)(C)N2C(=O)C(=O)c3cc(OC(=O)c4ccco4)cc1c32	·	·	·	·	27%	0.63µM*
COc1ccccc1N1CCN(C(=O)c2ccc(CSc3ccccc3)cc2)CC1	·	·	-16%	22µM*	19%	-6%
COC(=O)COc1ccc(S(=O)(=O)NCCC2=CCCCC2)cc1C	-2	7%[0.074 µM]	-1%	-2%	-4%[38.3 µM]	-6%
Cc1cc(C)nc(N2CCCC(C(=O)Nc3ccc4nc(C)c(C)nc4c3)C2)n1 (stereo not drawn)	-3	-7%[10 µM]	-14%	-4%	13%[38.3 µM]	16µM*
O=c1[nH]c(S)c(/C=C2\C=Nc3ccccc32)s1	·	-10%[10 µM]	·	-15%[9.22 µM]	·	25µM*
COc1cc2ccccc2cc1C(=O)Nc1ccc2oc(-c3ccc(F)cc3)nc2c1	-9	·	·	·	·	·

Bioassay records: PubChem, National Center for Advancing Translational Sciences (NCATS)
